# PAFAH2 inh – PAFAH2 (human) inhibition. inhibition, % at 3.39 µM. Q99487. 340,000 tested, 0.99% active. recombinant PAFAH2, FP-rhodamine activity probe, fluorescence polarization;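 active = inhibition above the mean over all tested compounds plus 3 SD, cut at about 30% in these data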;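 also: inhibitors block probe labeling of enzyme so polarization drops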
# pPAFAH FP inh – inhibitors of human plasma PAF acetylhydrolase (pPAFAH); Q13093; recombinant pPAFAH, FP-rhodamine probe fluorescence polarization; inhibition, % at 3.39 µM; 330,000 tested, 1.5% active; AID 463082;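 active = inhibition above the mean inhibition across the screen plus 3 SD, cut at about 25% in these data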;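 also: inhibitors block binding of the rhodamine activity-based probe so polarization drops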
# PAFAH1B3 FP inh – inhibitors of human PAFAH1B3. 340,000 tested, 0.28% active. recombinant PAFAH1B3, FP-rhodamine probe, fluorescence polarization. Q15102. AID 492972. inhibition, % at 3.39 µM;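 active = inhibition above the screen-wide average of all tested compounds plus 3 SD, cut at about 25% in these data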
# PP5 primary – PP5 (human) phosphatase inhibition; 320,000 tested, 0.18% active; AID 1987; inhibition, % at 6.7 µM; purified PP5c, OMFP substrate fluorescence; P53041;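 active = inhibition above the campaign's mean inhibition across all tested compounds plus 3 SD, cut at about 9.5% in these data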
# PAFAH1B2 inh – inhibitors of human PAFAH1B2; P68402; recombinant PAFAH1B2, FP-rhodamine activity probe, fluorescence polarization; inhibition, % at 3.39 µM; 340,000 tested, 1.2% active; AID 492953;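 active = inhibition above the mean of all tested compounds plus 3 SD, cut at about 24% in these data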
# Target sequence (P68402 whole entry, looked up): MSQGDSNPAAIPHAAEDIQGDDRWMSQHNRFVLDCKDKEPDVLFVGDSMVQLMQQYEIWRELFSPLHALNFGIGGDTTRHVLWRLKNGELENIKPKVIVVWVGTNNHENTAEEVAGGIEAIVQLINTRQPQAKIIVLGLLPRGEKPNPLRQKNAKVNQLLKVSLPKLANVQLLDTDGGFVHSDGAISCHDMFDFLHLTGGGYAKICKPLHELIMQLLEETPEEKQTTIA
# PP1 counter – blocks human PP1-alpha phosphatase, a PP5 counter-screen; purified PP1alpha, OMFP fluorescence; inhibition, % at 6.7 µM; 320,000 tested, 0.9% active; P62136;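 active = inhibition above the mean inhibition of all tested compounds plus 3 SD, computed separately for each screening campaign, cut at about 15% in these data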
# Target sequence (P62136 whole entry, looked up): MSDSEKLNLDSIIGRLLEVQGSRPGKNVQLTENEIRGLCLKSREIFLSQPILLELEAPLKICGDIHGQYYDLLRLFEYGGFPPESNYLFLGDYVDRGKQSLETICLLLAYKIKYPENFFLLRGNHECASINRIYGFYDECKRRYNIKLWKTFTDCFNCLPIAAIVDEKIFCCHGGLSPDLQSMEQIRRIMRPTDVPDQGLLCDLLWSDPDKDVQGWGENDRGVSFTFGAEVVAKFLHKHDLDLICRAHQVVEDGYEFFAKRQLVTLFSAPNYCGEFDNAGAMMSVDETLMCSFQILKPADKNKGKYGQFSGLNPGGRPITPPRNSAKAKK
# PP1 confirm – confirmation of human PP1 phosphatase inhibitors; 1,900 tested, 52% active; inhibition, % at 6.7 µM; purified PP1alpha, OMFP substrate fluorescence; shares compounds with PP1 counter;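 active = mean PP1 inhibition above a set limit taken from the earlier primary screen, cut at about 15% in these data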
# PP5 inh counter – counter-screen for PP1 inhibitors: human PP5 phosphatase inhibition | inhibition, % at 6.7 µM | 1,900 tested, 4% active | purified PP5c, OMFP fluorescence | AID 2360 | shares compounds with PP1 counter;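 active = mean PP5 inhibition over triplicate wells above about 9.5% taken from the earlier PP1 screen, limit read from the data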
# Hits are given with their value; 0 = inactive; - = no result given. A selection: hits, their analogues and other compounds. The true share with any hit is near 3.4%.
SMILES,PAFAH2 inh,pPAFAH FP inh,PAFAH1B3 FP inh,PP5 primary,PAFAH1B2 inh,PP1 counter,PP1 confirm,PP5 inh counter
COc1ccc(/C=N/N2C(=O)CSC2=S)cc1Br,0,28.8,0,0,0,25.1,22.1,0
CCn1cc(C(=O)O)c(=O)c2cc(F)c(N3CCN(C(=S)Nc4ccccc4OC)CC3)cc21,0,0,0,0,0,25,0,0
CCOC(=O)NC(=O)CSc1ccc(S(=O)(=O)N2CCCCC2)cn1,0,0,0,-,0,-,-,-
Cc1ccc(C(=O)c2ccc(N3CCOCC3)c(F)c2)cc1,0,0,0,0,0,0,-,-
CCOc1cc(C(=O)OCc2ccc(OC)cc2)ccc1OCC(=O)N1CCOCC1,0,0,0,0,0,0,-,-
COc1cccc(Oc2c(C)oc3c(CN4CCCCC4)c(O)ccc3c2=O)c1,0,0,0,0,0,0,-,-
O=C(Nc1nnc(COc2ccc(F)cc2)s1)Nc1ccccc1F,-,0,-,0,-,0,-,-
CCc1nnc(NC(=O)c2sc3nc4c(cc3c2N)CCCCCC4)s1,0,0,0,0,0,22,29,0
O=C(CN1C(=O)c2ccccc2C1=O)N1CCCCC1,0,0,0,0,0,0,-,-
O=C(OCc1ccccc1Cl)c1cc([N+](=O)[O-])ccc1N1CCOCC1,0,0,0,0,0,0,-,-
Cc1ccc(NC(=O)CCC(=O)OCC(=O)c2ccc(-c3ccccc3)cc2)cc1,0,0,0,0,0,29,21,0
COc1ccc(OCCC(=O)Nc2ccc(S(N)(=O)=O)cc2)cc1,0,0,0,0,0,0,-,-
CNC(=S)NNC(=O)Cc1ccccc1,0,0,0,0,0,0,-,-
COc1cnc(-c2ccccn2)nc1Sc1c(Cl)cccc1Cl,0,0,0,0,0,49.6,40.6,0
Cn1c(=O)oc2cc(S(=O)(=O)Nc3cccc(C(=O)O)c3)ccc21,0,0,0,0,0,42,0,0
Cc1n[nH]c(=O)c2c(NC(=O)CSc3nnnn3-c3ccc(O)cc3)oc(C)c12,0,0,0,0,0,0,-,-
O=C(/C=C/c1ccc(OCCCF)cc1)Nc1ccnc(-c2cccnc2)n1,0,0,0,0,0,22,22,0
CCOC(=O)c1cnc(-n2nc(C)cc2C)nc1NCc1ccc2c(c1)OCO2,0,0,0,0,0,31,59,0
COc1ccc2nc3cc(Cl)ccc3c(Nc3cc(CN4CCCC4)c(O)c(CN4CCCC4)c3)c2n1,-,0,-,0,-,32,0,0
CS(=O)(=O)c1ncc(Cl)c(C(=O)Nc2ccc(OC(F)F)cc2)n1,0,0,0,0,0,0,-,-
CN(C(=O)c1ccc(F)cc1)c1ccc(OCC(=O)Nc2ccccc2C(=O)O)cc1,0,0,0,-,0,-,-,-
Cc1cccc(Nc2nc(NCc3ccco3)c3ccccc3n2)c1,0,0,0,10.3,0,25.1,0,0
O=C1/C(=C/c2ccccc2Cl)SC(=S)N1CCCC(=O)N(CCO)c1ccccc1,0,0,0,0,0,18,0,0
Fc1cccc(F)c1/C=C/c1ccc2ccccc2n1,0,0,0,0,0,0,-,-
Cc1cc(/C=N/n2cnnc2)c(C)n1-c1ccc(OCc2ccc(Cl)cc2Cl)cc1,0,0,0,0,0,27,42,0
SMILES,PAFAH2 inh,pPAFAH FP inh,PAFAH1B3 FP inh,PP5 primary,PAFAH1B2 inh,PP1 counter,PP1 confirm,PP5 inh counter
CC(CCc1ccco1)NC(=O)CCc1nnc2ccc(NCc3ccc(Cl)cc3)nn12 (stereo not drawn),0,0,0,0,0,22,17,0
CCOC(=O)C1(Cc2ccccc2C)CCCN(C(=O)c2ccoc2)C1 (stereo not drawn),0,0,0,0,0,0,-,-
COc1ccccc1CNC(=O)C(NS(=O)(=O)c1ccc2c(c1)oc(=O)n2C)C(C)C (stereo not drawn),0,0,0,0,0,26.6,0,0
Cc1ccc(S(=O)(=O)c2nnn3c2nc(NC2CCN(Cc4ccccc4)CC2)c2ccccc23)cc1C,0,0,0,0,0,21,0,0
CC(=O)c1cccc(NC(=O)c2ccc(NC(=O)CCS(=O)(=O)c3cccs3)cc2)c1,0,0,0,0,0,0,-,-
C#CCOCCOCCOCCNc1nc(N2CCN(C(=O)[C@H](Cc3cc4ccccc4[nH]3)n3cc([C@@H](N)C(C)CC)nn3)CC2)nc(N2CCN(C(=O)[C@H](Cc3cc4ccccc4[nH]3)n3cc([C@@H](N)Cc4ccc(O)cc4)nn3)CC2)n1 (stereo partly drawn),-,0,-,0,-,84,78,0
C=CCOC(=O)C1=C(C)NC(SCC(=O)Nc2nccs2)=C(C#N)C1c1cccs1 (stereo not drawn),0,0,0,0,0,0,-,-
N#Cc1nc(-c2ccc(OCc3ccccc3)cc2)oc1NCCCn1ccnc1,0,0,0,0,0,21.3,0,0
COc1cnc(-c2ccccn2)nc1N(C)C,0,0,0,0,0,0,-,-
O=C(COC(=O)/C=C/c1ccc(Br)o1)Nc1ccc2[nH]c(=O)[nH]c2c1,0,0,0,0,0,21,25,0
CCOC(=O)C1(Cc2ccccc2C)CCCN(C(=O)c2ccc(OC)o2)C1 (stereo not drawn),0,0,0,0,0,26,0,0
O=C(NCc1cccnc1)c1cc2nc(-c3ccc4c(c3)OCO4)cc(C(F)(F)F)n2n1,0,0,0,0,0,0,-,-
CCOC(=O)c1sc(NC(=O)c2cccc(S(=O)(=O)N3CCN(C)CC3)c2)cc1C,0,0,0,0,0,0,-,-
Nc1ccc2nc(-c3cccc(-c4nc5ccc(N)cc5[nH]4)c3)[nH]c2c1,0,0,31,0,24,42,0,0
COc1cnc(-c2ccccn2)nc1Sc1ccccc1Cl,0,0,0,0,0,46.6,51.4,0
Cc1cc(/C=N/n2cnnc2)c(C)n1-c1ccc(OCc2ccc(F)cc2)cc1,0,0,0,0,0,19,0,0
O=C(O)c1ccc(/C=N\Nc2ccc(S(=O)(=O)N3CCOCC3)cc2[N+](=O)[O-])cc1,0,0,0,0,0,0,-,-
COc1cnc(-c2ccccn2)nc1Oc1cccc(Cl)c1,0,0,0,0,0,52.6,46.2,0
Cc1ccc(S(=O)(=O)NCC(=O)Nc2ccc3c(c2)OCO3)cc1,0,0,0,0,0,0,-,-
Cc1cccc(C(=O)N=c2c(C#N)cc3c(=O)n4cccc(C)c4nc3n2Cc2ccco2)c1,0,0,0,0,0,25,0,0
CCOC(=O)c1cnc(-n2nc(C)cc2C)nc1NC1CCCC1,0,0,0,0,0,22,27,0
N#Cc1ccc(/C=N/NC(=S)Nc2ccc(S(=O)(=O)N3CCOCC3)cc2)cc1,0,0,0,0,0,0,-,-

# Source: PubChem BioAssay (The Scripps Research Institute Molecular Screening Center)
